Test results from PubChem BioAssay AID1159506 (National Center for Advancing Translational Sciences (NCATS), 2015).
The full ranking holds about 59,000 sequences; the median of the read-out is about -0.00055, and the lowest 2% start at about -2. The entries come from a sample that favours the lowest values as a whole.

Assay: Identification of proteins required for the processing of the EWS-FLI1 nascent transcript;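 further: robust z of luciferase light less the median z of siRNAs with the same seed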
Settings: TC32 Ewing sarcoma NR0B1-luc vs CMV-luc (EWS-FLI1 target promoter against control promoter), 48 h; screened at 20 nM (by protocol)
Summary of the method: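 Genome-wide siRNA screen (Ambion v4.1, three siRNAs per gene, 20 nM final, RNAiMax) in Ewing sarcoma TC32 cells carrying NR0B1-promoter or CMV-promoter luciferase; OneGlo luciferase read 48 h post-transfection. Data normalized, z-score-MAD transformed and seed-adjusted.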

Row | Sequence | seed-corrected z-score
1 | AAAGAGGUACUCACAGGGC against LGR6 | -0.878
2 | UUCAUCACCAGCUCUUUCC against CLEC4F | -0.0692
3 | AUCUUUACGAGCUUCAGCC against FAM185BP | 1.55
4 | ACAGUUCUCGCAGUACUGG against GPANK1 | -0.197
5 | UUCAGUAGAAGUUUCAUCU against POLR2H | -3.55
6 | UCUGGUACAUUCGAUAGCG against PTGFRN | 0.714
7 | UUCAGUACAUCUCUGCAGG against RDH12 | 0.532
8 | UUAGGGAAAGGUCCUCCUU against ELK1P1 | 0.104
9 | UUGACGGUAAUAUCUGUCC against SMU1 | -3.14
10 | UAACGAGAAAGACGGAUGC against CEP104 | -0.248
11 | UUUGAUGAAGGGUACGUGG against KIF11 | -2.31
12 | UACUGAACACUGGAAAUUC against FGFBP2 | 1.53
13 | AUAGGUGCAAGGCUUGUGC against C1orf56 | -2.01
14 | UUAUAAAUCCCUUUCACCG against CASP9 | -0.324
15 | UCAGUGGAAGGAAUCCUCA against OR13C8 | 1.06
16 | UUGAGUUCCAAGAGGACCC against TPBG | 0.978
17 | UACUGAAGUAGUUAGGAUC against INO80C | 1.43
18 | UUGGUUGUCAGAGUAGGUG against HSPA1L | -2.39
19 | AAGUUGCCAAGAACAUGCU against LINC01168 | -3.59
20 | UCUAUGGGCAGUGGCAUCU against GOLGA2P10 | -1.07
21 | UUCCUGCUUGCCUCUAUGG against USP17L9P | -0.281
22 | UUCCCGUAAACUUUCUCGC against KLF13 | 0.162
23 | UAUCUGGUAUGCUACGUCC against CCDC7 | 0.683

Row | Sequence | seed-corrected z-score
24 | AAGCUUUUCGUAGUCCUCA against NMRAL1 | 0.164
25 | UGGAGUAAGAGCUAUACGC against CYTIP | -0.125
26 | UAGGUAGAAGUGAUUGUUC against ZFAND4 | 0.956
27 | UCAAUUUUGAGUCCAUUGG against ANKRD46 | 0.911
28 | AUUUGGGACACUCAAAGGG against ZBTB48 | -0.672
29 | UGGCGCUUGAUUGGAACUC against UNC5B-AS1 | -0.56
30 | UAGUUGUUCAGCGAGGUCC against CEP250 | -0.0255
31 | UGGUAGUUCACGUUGAGCC against CASKIN2 | -2.53
32 | UGAGUACCCAUGGUUGGAG against KY | -1.24
33 | AGAUGUUCCACACUCUGCC against C1orf95 | -3.59
34 | UAGAUGUUGACGCCCAUGG against MRPL54 | 0.63
35 | UGUCUAACAAAUGUGGAGC against ZNF548 | 0.841
36 | UUCGAUAGAAUUUGAAAGC against SUGP2 | -2.02
37 | UCCAGAAGCUGGAUGGUCC against GALE | -0.197
38 | UGAAGGUUUGGAGCAAACU against RPL15P17 | 0.127
39 | UCAAUGCUCAGGGAACUGC against C1orf216 | 2.53
40 | AAAAGUGGAACUUCUUCUC against TTLL8 | -2.21
41 | UAUUGUGCAAUUUGGUGGG against KLF13 | 0.422
42 | UGAAAUGCUAAUGCGUGGG against RBM33 | 0.224
43 | UGGGAUAUCACCAACGACG against CCDC168 | -0.371
44 | AGGGUUGACAUGGAACUGC against FITM1 | 0.313
45 | UUUUGAUUAACUCGAGGAG against TSSK1B | 0.323
46 | AUCGCAAUAAUUUCAUCUG against NOL8 | -0.121

Row | Sequence | seed-corrected z-score
47 | UAUUGAAUGAUGUGGAGUC against PTCD2 | 0.667
48 | UGAGGUUAAAGUGAGUAGC against VIT | -0.117
49 | UUUGGUAUCUCCGACCACC against UCP2 | 0.898
50 | UUACUGAGGAAGUUUCUUU against CD99L2 | -0.781
51 | UGGUGGUCCACCUUGUUAG against F13A1 | -1.25
52 | UCGCUUGCAAAUAAUCUGC against ULK2 | -0.141
53 | UAGGUGAUAUCUCUCCGCC against TGM4 | -0.284
54 | UUCUUUAUGCACAACUCCC against MYO1C | -2.91
55 | UCUGCGUACUCAUCCAUCC against GALNT10 | 0.408
56 | AACUCUUCACGUACUAGCC against PKD2 | 0.287
57 | UGAAAUACGGAUGACAUUC against AKR1C3 | -1.21
58 | UGUCUCUCAGGCAACAGGC against PROP1 | -0.922
59 | UAUUAGCACAGUGUAAGGC against PDE10A | -0.276
60 | AACUUUACCAGUCACACUC against SMNDC1 | -2.31
61 | AUCGAAAUAAGUCAGAUAG against NAA25 | 0.893
62 | AAAGGUAGAAAGAAGGACU against ZDHHC8P1 | -0.722
63 | AAGGUAAACGAUUAAAUUG against LAMTOR3 | 0.248
64 | UCACUUUGAACUUUCCGGC against SCP2D1 | -1.27
65 | UGAACCACCAGGGUAUACG against CDH1 | 1.03
66 | UCCUUUAGAACUCUCGAUC against WIPF3 | 0.233
67 | UCAUCUUCUCCAACUUUUC against GINS2 | 0.362
68 | AACUCAUUCCCUUCUUUCC against ZMAT3 | -0.582
69 | UCUGGAUCUGGUUUGCUGC against ZBTB3 | -1.18

Row | Sequence | seed-corrected z-score
70 | ACAGGGACUUGAACUGGGC against IFNL3 | -2.31
71 | UUCAGCAUCUUUGUCGACC against RTFDC1 | -0.168
72 | UAUAGCUGAAUGGUCAUUG against KRTAP3-3 | -3.04
73 | AUUGUAUACAGCGAGUUCU against GP1BA | 0.181
74 | UCCCAUUGAAAGCAUAUCC against TSHR | -1.47
75 | UUGUUUACAAUUGAAACUC against RPS7 | 2.49
76 | UCUGGUAGUUCUUCAAGGC against LINC00238 | 0.0623
77 | UUUUUCGACAGGAAAGUGU against C5orf60 | 0.245
78 | UUCAUAUAUGAGUCAAUGG against HMG20A | 0.779
79 | UCUGUGAACACCGGCAUGU against NCLN | 2.18
80 | UGUUUAGUAGCAGAUCUCC against PSMD6 | -2.83
81 | AAGGUUUUCCGAGUAACUC against LYZL6 | 1.38
82 | UUUGGUAAACUUCUGACUC against AFP | 0.408
83 | ACUAGUACUGGGAAGGUCC against CDKN1C | -2.28
84 | UUUGAGCUUUCCUUAUUCC against CEP97 | 0.381
85 | UAGUGUAAUUGGUCUAACC against POGZ | 0.928
86 | UGAUCAUCAGCGGUGAGGC against HMGB3P19 | -1.07
87 | UUGACUACCAGGAAAGGCU against KRT86 | -0.062
88 | UAUUGUAAGAGUACACGUC against IGSF5 | -0.00495
89 | AUCUGGUUGCUUUUUAUCC against FAM60A | -3.49
90 | UUUCUAGCUAAGGUCAAAC against SHOC2 | -0.857
91 | UCUGUUCGAUCAUCCGUGC against ACP6 | -0.281
92 | AUAAGACUGACCUUGGUUG against TFCP2L1 | -2.59

Row | Sequence | seed-corrected z-score
93 | AAUUCACAUGUUGUAAUCC against STRADBP1 | -0.053
94 | UGCGUUUUCAGCUGGUUAC against MYNN | -3.83
95 | UCAUAGUGCAGGUAGAGCC against TRIM50 | -0.491
96 | UCAGCUGAUAUCUUGUUGC against UBOX5 | 0.0283
97 | UUGUCUCUCACUCAGAUUG against HOXB9 | 0.619
98 | UAUCUAGUAGUAGUUCACC against CAB39 | 0.229
99 | CAAGUUUUUAUUAUCCUGC against EPHA10 | -0.0524
100 | UUUGGUGCAAAGUCCAUGC against SKIV2L | -2.51
101 | UAUUUGAAGCUCCAGGGUG against FBXL15 | 0.429
102 | AAACCAAGUAGCUUGAUGU against LOC647275 | 0.229
103 | UCAUGAACCCGAGCUCGAG against CD37 | -0.195
104 | UCCGCAGUUCCUUAAGUGG against LOC401589 | 0.0579
105 | UUGAGAGUAGAGACUGAGC against MKL2 | -0.474
106 | UGGAAUAUGACUCUUUGCC against STRA8 | -0.991
107 | AUCAUAGCAACAGUGCUGC against IGFL1 | -2.6
108 | UGUUGUAGAUCCAUAGUUC against KLHDC2 | -4.33
109 | UGUAUUAUGACCUUCGCUC against MORC4 | -0.441
110 | UGCUUUUUCAUGGACCACC against SOD1 | -3.09
111 | UUAAUGGGAAGUUCUGGUG against ALG8 | -0.153
112 | UGCGUGUCUUCUUUAACCU against FAM174B | -0.0387
113 | AAAGUAGCAUCGUCUGUCU against GSC | 0.704
114 | UCUAGGCUCAGCAAUGACU against CD19 | 0.138
115 | UGACUUCACAUGGACUACG against IDH3B | -2.07

Row | Sequence | seed-corrected z-score
116 | UAUGUGCUUACUAGGGUCA against SSR3 | -0.244
117 | UACACUCCUCUGAAGUUUG against ZNF396 | -0.508
118 | UCAGAAGUAACAGCAGAUC against FANCG | 0.307
119 | UUACUGACAGUAUUUCACU against C10orf67 | -0.0381
120 | UCUCGUUAGUGAUUAAGUC against SULF1 | -0.403
121 | UUACUUCAAAACGGUAUCC against ASB17 | -9.19
122 | AGAAAAUCUAUCUUCCUCU against PFDN5 | -0.0703
123 | UGAAGAUCCAGCAAGUAUC against 6-Mar | 0.65
124 | UUCUUUAUUCCUUGAGCUG against OR10A4 | -3.24
125 | AAUCUAACUGCAUUCGUUG against RSBN1L | 0.409
126 | UUGGUAUCCAAAGACGAUG against RTKN2 | -0.918
127 | UAUGAGUCCACAAUUGAUC against TMEM19 | -11
128 | UCAUCCUCCAGGAUCAUGG against ZSCAN2 | -0.868
129 | UGAGGUUAGAGCACUGCAC against CCDC87 | -0.47
130 | UCCAUCGUCAAUGUUAUCC against HNRNPH3 | -5.45
131 | AAACAGGAAGGUGCUAUCG against GALT | -0.3
132 | UAAACCUCCACCUAAGAGC against ELP4 | 0.275
133 | UUAGAGUAAGUAAAUAUCC against RPS18P5 | -0.219
